Results taken from the supplement of paper PMC11732987, “Enantioselective OTUD7B fragment discovery through chemoproteomics screening and high-throughput optimisation” (Communications Chemistry, 2025).

How the values were obtained:
Experiment in all cases: log2 ratio of Biotin-Ahx-Ub-VS probe labelling (fragment/DMSO); higher = less target engagement (more negative = stronger competition), active = hit call of the paper (q ≤ 0.05, log2 ratio ≤ -1)
Conditions in all cases: compound concentration: 200 uM; treatment time: 3 h
[1] = compound: CC(C)CN(C1CC1)C(=O)CCl
How it was run: (§1)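 Fragment (200 µM) or vehicle was incubated for 3 h with triplicate HEK293T lysate samples of 495 µg, which were then treated with Biotin-Ahx-Ub-VS at 0.5 µM final for 1 h. Labelled DUBs were enriched on NeutrAvidin, digested with LysC and trypsin, and analysed by diaPASEF LC-MS/MS. Values are average log2 fragment/vehicle ratios from an unpaired t-test on global-median-normalised Spectronaut label-free quantities, using proteins with ≥2 unique peptides.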

[2] = compound: CC(NC(=O)CCl)c1cccs1
How it was run: as §1

[3] = compound: CC1CCCCC1NC(=O)CCl
How it was run: as §1

[4] = compound: CC1CCCCN1C(=O)CCl
How it was run: as §1

[5] = compound: CC1CN(CC(C)O1)C(=O)CCl
How it was run: as §1

[6] = compound: CN(C1CCCCC1)C(=O)CCl
How it was run: as §1

[7] = compound: Cc1cc(NC(=O)CCl)no1
How it was run: as §1

[8] = compound: Cc1cccc(NC(=O)CCl)c1
How it was run: as §1

[9] = compound: Cc1nc(NC(=O)CCl)sc1C
How it was run: as §1

[10] = compound: Cc1nnc(NC(=O)CCl)s1
How it was run: as §1

[11] = compound: Cl.Cc1ncsc1CNC(=O)CCl
How it was run: as §1

[12] = compound: ClCC(=O)N1CCCCCCC1
How it was run: as §1

[13] = compound: ClCC(=O)NC(C1CC1)C1CC1
How it was run: as §1

[14] = compound: ClCC(=O)NC1(CCCC1)C#N
How it was run: as §1

[15] = compound: ClCC(=O)NCC1CCC1
How it was run: as §1

[16] = compound: ClCC(=O)NCC1CCCO1
How it was run: as §1

[17] = compound: ClCC(=O)NCc1ccco1
How it was run: as §1

[18] = compound: ClCC(=O)Nc1cccc(Cl)c1
How it was run: as §1

Measured: log2 ratio of Biotin-Ahx-Ub-VS probe labelling

UCHL1 (UniProt P09936)
active: [1] -1.13 | [2] -1.4 | [3] -1.18 | [4] -1.34 | [5] -1.75 | [6] -1.52 | [7] -1.21 | [8] -1.8 | [9] -1.21 | [10] -1.48 | [12] -1.43 | [13] -1.28 | [14] -2.07 | [15] -1.66 | [16] -1.22 | [17] -1.39 | [18] -2.02
inactive: [11] -0.693

USP48 (UniProt Q86UV5)
inactive: [1] -0.00536 | [2] -0.0207 | [3] -0.24 | [4] -0.338 | [5] -0.249 | [6] -0.456 | [7] -0.25 | [8] -0.217 | [9] -0.179 | [10] -0.251 | [11] 0.0264 | [12] -0.519 | [14] -0.56 | [15] -0.21 | [16] -0.0126 | [17] -0.405 | [18] -0.545

OTUD7B (UniProt Q6GQQ9)
active: [2] -1.59 | [3] -1.86 | [7] -1.28 | [13] -1.44 | [14] -1.84 | [15] -1.31 | [18] -1.56
inactive: [1] 0.0222 | [4] -0.521 | [5] -0.504 | [6] -0.33 | [8] -0.708 | [9] -0.151 | [10] -0.187 | [11] -0.43 | [12] -0.18 | [16] -0.129 | [17] -0.96

USP5 (UniProt P45974)
inactive: [1] 0.195 | [2] 0.3 | [3] -0.0515 | [4] -0.178 | [5] 0.00747 | [6] 0.487 | [7] -0.18 | [8] -0.356 | [9] 0.0301 | [10] -0.648 | [11] -0.209 | [12] 0.18 | [14] -0.00567 | [15] -0.0477 | [16] 0.0345 | [17] 0.0924 | [18] -0.784

USP9X (UniProt Q93008)
Chain of UniProt Q93008 (Q93008 whole entry): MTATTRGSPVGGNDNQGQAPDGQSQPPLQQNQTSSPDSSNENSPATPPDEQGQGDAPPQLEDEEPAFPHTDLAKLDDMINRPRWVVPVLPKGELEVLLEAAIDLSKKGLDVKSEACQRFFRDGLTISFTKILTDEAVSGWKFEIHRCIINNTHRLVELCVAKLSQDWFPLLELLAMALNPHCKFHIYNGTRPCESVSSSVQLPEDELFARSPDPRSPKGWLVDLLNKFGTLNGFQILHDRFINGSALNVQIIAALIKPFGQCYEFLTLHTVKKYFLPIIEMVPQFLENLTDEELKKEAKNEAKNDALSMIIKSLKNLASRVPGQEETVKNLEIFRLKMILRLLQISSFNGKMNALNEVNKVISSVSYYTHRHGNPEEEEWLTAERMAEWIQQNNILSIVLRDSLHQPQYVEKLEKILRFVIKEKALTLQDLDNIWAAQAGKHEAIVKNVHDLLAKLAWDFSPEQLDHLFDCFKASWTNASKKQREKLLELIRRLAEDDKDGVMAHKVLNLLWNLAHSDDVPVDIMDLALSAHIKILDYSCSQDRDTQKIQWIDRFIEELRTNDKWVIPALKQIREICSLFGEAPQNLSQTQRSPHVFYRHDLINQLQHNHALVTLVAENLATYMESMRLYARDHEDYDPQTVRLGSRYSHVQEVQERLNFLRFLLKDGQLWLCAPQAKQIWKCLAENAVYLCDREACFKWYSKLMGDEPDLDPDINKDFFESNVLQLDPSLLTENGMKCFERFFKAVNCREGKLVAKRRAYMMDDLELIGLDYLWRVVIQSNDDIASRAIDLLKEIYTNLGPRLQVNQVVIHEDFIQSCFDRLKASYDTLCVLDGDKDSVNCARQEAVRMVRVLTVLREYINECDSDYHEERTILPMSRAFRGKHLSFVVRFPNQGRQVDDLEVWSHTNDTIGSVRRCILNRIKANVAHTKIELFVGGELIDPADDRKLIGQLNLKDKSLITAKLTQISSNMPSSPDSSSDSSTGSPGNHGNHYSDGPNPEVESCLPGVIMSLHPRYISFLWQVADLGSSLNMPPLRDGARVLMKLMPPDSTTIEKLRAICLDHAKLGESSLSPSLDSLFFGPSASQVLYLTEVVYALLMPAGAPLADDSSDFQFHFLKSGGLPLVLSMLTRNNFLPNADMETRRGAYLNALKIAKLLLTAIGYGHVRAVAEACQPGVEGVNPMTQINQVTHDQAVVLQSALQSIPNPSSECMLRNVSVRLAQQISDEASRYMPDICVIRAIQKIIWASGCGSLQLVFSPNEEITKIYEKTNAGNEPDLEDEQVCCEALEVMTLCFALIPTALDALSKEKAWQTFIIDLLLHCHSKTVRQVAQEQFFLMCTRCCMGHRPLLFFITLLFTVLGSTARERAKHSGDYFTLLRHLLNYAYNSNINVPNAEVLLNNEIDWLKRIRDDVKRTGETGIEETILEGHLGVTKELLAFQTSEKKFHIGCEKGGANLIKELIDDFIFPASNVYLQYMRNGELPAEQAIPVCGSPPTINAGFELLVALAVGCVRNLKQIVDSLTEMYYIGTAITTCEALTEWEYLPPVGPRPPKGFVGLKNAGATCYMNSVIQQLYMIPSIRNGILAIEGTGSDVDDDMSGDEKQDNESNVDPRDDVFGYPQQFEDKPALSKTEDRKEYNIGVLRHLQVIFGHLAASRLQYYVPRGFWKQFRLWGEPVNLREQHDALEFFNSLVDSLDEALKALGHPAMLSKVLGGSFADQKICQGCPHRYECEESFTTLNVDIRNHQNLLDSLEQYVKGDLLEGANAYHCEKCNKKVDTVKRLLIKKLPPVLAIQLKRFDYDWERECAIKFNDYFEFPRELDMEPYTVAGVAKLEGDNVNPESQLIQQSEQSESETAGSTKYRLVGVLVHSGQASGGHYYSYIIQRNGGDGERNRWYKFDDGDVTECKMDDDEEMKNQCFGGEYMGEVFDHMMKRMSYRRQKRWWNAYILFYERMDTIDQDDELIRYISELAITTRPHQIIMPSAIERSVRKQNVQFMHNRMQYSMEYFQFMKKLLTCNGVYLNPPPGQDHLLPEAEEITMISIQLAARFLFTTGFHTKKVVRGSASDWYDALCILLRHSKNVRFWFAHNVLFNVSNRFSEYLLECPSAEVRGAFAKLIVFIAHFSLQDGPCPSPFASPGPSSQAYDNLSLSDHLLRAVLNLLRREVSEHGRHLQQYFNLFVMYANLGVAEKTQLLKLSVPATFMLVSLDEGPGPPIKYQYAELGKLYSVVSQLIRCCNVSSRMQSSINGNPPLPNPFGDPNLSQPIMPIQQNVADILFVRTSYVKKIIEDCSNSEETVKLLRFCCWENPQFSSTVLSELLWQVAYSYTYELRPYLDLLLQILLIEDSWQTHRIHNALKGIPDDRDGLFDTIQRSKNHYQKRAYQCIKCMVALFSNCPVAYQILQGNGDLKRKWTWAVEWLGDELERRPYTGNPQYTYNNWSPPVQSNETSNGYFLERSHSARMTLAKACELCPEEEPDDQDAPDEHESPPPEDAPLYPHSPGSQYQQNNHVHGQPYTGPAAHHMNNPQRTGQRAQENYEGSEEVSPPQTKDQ
inactive: [1] -0.0684 | [2] -0.269 | [3] -0.142 | [4] -0.264 | [5] -0.347 | [6] -0.336 | [7] -0.0452 | [8] -0.0218 | [9] -0.239 | [10] -0.36 | [11] -0.111 | [12] 0.0487 | [14] -0.264 | [15] -0.191 | [16] -0.0136 | [17] -0.446 | [18] -0.734

USP34 (UniProt Q70CQ2)
inactive: [1] -0.0417 | [2] -0.172 | [3] -0.119 | [4] -0.00177 | [5] -0.247 | [6] -0.0987 | [7] -0.256 | [8] -0.0637 | [9] -0.0566 | [10] -0.451 | [11] -0.0758 | [12] -0.0409 | [14] -0.0189 | [15] 0.000583 | [16] 0.219 | [17] -0.146 | [18] -0.774

ATXN3 (UniProt P54252)
Chain of UniProt P54252 (P54252 whole entry): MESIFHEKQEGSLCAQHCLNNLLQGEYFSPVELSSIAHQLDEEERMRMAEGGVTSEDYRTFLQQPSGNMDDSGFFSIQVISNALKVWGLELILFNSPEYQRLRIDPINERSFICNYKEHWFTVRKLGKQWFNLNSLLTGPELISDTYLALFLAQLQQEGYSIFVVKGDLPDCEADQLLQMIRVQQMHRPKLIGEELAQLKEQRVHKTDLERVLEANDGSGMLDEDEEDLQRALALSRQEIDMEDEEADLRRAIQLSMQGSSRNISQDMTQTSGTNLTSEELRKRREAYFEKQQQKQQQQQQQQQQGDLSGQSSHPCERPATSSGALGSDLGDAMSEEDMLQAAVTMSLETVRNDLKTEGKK
active: [18] -1.02
inactive: [1] -0.0377 | [2] 0.0273 | [3] -0.0841 | [4] -0.487 | [5] -0.327 | [6] -0.303 | [7] -0.0822 | [8] -0.171 | [9] -0.116 | [10] -0.268 | [11] -0.254 | [12] -0.156 | [13] 0.0786 | [14] -0.305 | [15] -0.206 | [16] -0.0451 | [17] -0.0869

UniProt P51784
Chain of UniProt P51784 (P51784 whole entry): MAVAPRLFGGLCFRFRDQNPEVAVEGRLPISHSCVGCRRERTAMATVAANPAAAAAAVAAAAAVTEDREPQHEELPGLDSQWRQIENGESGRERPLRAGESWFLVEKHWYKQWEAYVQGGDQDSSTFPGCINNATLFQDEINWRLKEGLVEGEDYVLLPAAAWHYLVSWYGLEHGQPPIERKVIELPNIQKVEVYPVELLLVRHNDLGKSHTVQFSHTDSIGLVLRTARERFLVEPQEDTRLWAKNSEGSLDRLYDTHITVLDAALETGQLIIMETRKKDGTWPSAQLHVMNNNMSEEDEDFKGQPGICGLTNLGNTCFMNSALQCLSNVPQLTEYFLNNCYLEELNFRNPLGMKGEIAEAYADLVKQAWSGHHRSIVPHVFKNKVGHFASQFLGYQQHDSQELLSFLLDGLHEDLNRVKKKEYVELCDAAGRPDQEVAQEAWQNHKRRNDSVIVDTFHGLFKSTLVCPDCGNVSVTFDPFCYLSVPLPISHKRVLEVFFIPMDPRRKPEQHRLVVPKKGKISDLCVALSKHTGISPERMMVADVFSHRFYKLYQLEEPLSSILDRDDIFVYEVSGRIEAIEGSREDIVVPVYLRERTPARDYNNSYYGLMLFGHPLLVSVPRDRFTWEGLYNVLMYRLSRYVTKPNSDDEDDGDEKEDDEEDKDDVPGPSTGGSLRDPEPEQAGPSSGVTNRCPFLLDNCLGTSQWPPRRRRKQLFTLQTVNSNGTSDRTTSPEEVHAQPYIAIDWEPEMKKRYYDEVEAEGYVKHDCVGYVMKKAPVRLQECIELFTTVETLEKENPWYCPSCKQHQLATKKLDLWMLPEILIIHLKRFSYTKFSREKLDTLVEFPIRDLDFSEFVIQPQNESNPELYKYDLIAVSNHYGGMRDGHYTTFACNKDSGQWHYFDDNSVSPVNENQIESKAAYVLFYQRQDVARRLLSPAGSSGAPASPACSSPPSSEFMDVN
inactive: [1] -0.051 | [2] 0.138 | [3] 0.0474 | [4] -0.248 | [5] -0.0132 | [6] 0.0405 | [7] -0.202 | [8] -0.227 | [9] 0.0778 | [10] -0.209 | [11] 0.0993 | [12] -0.126 | [14] -0.072 | [15] -0.102 | [16] 0.104 | [17] -0.104 | [18] -0.628

PSMD7 (UniProt P51665)
inactive: [1] -0.0028 | [2] -0.0716 | [3] 0.132 | [4] -0.25 | [5] -0.394 | [6] -0.133 | [7] -0.0871 | [8] -0.0249 | [9] 0.0653 | [10] -0.0837 | [11] -0.291 | [12] -0.184 | [13] -0.0309 | [14] -0.279 | [15] -0.286 | [16] 0.0364 | [17] -0.47 | [18] -0.124

PRPF8 (UniProt Q6P2Q9)
inactive: [1] 0.0577 | [2] -0.0808 | [3] -0.0383 | [4] -0.109 | [5] -0.0419 | [6] -0.249 | [7] 0.147 | [8] 0.15 | [9] 0.137 | [10] 0.0499 | [11] -0.0129 | [12] 0.139 | [14] -0.152 | [15] -0.103 | [16] 0.164 | [17] -0.228 | [18] 0.0652

USP10 (UniProt Q14694)
inactive: [1] -0.156 | [2] -0.0602 | [3] -0.0935 | [4] -0.0758 | [5] -0.166 | [6] -0.0336 | [7] -0.0298 | [8] -0.165 | [9] -0.0878 | [10] -0.256 | [11] -0.128 | [12] -0.22 | [14] 0.0316 | [15] -0.0499 | [16] -0.115 | [17] -0.0176 | [18] -0.249

OTUD4 (UniProt Q01804)
Chain of UniProt Q01804 (Q01804 whole entry): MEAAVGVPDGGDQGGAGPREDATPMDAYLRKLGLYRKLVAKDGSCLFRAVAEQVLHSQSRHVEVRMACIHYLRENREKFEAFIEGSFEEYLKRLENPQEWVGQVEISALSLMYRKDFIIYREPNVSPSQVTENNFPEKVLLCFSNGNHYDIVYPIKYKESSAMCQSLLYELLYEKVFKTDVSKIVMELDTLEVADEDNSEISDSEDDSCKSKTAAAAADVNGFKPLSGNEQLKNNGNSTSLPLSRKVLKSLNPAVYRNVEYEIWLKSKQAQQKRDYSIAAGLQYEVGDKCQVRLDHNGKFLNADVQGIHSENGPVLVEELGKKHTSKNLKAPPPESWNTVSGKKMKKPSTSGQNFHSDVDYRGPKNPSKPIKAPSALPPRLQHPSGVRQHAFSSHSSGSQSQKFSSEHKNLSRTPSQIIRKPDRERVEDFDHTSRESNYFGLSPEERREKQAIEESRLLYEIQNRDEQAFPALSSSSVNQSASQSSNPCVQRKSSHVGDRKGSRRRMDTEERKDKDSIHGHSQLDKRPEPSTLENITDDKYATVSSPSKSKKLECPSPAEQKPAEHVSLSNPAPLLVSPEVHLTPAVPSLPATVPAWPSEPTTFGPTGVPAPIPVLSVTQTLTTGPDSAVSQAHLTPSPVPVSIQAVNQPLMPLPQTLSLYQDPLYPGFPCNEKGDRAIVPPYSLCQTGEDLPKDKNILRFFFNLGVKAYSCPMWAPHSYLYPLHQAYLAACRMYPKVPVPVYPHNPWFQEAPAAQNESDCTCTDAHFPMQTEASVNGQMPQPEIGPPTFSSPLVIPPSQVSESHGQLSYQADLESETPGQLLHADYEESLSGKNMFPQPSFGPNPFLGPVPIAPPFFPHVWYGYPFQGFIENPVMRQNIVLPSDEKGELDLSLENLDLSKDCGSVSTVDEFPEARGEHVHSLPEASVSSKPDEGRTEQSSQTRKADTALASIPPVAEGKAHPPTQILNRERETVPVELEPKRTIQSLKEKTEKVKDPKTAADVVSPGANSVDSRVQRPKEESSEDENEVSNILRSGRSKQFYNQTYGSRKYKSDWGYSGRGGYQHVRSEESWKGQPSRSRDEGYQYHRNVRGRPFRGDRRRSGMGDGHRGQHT
inactive: [1] 0.0776 | [2] -0.761 | [3] -0.763 | [4] -0.46 | [5] -0.413 | [6] -0.109 | [7] 0.0839 | [8] -0.0534 | [9] -0.136 | [10] 0.02 | [11] -0.0939 | [12] -0.131 | [13] -0.457 | [15] -0.397 | [16] 0.0366 | [17] -0.354 | [18] -0.972
active: [14] -2.71

USP16 (UniProt Q9Y5T5)
inactive: [1] -0.505 | [2] -0.513 | [3] 0.199 | [4] -0.203 | [5] -0.306 | [6] -0.171 | [7] -0.735 | [8] -0.611 | [9] -0.0917 | [10] -0.476 | [11] 0.128 | [12] -0.675 | [14] -0.0851 | [15] -0.131 | [16] -0.506 | [17] -0.128 | [18] -0.24

OTUD5 (UniProt Q96G74)
inactive: [1] -0.09 | [2] 0.0244 | [3] -0.556 | [4] -0.67 | [5] -0.615 | [6] -0.0917 | [7] -0.331 | [8] -0.13 | [9] -0.315 | [10] -0.685 | [11] -0.104 | [12] -0.27 | [14] -0.519 | [15] -0.238 | [16] -0.0992 | [17] -0.442 | [18] -0.995

UniProt Q9P2H5
inactive: [1] -0.166 | [2] -0.204 | [3] 0.0516 | [4] -0.0828 | [5] -0.259 | [6] -0.335 | [7] 0.0945 | [8] -0.217 | [9] -0.0782 | [10] -0.183 | [11] -0.0813 | [12] -0.0714 | [13] -0.0753 | [14] -0.237 | [15] -0.322 | [16] -0.138 | [17] -0.105 | [18] -0.631

EIF3F (UniProt O00303)
inactive: [1] -0.0929 | [2] -0.197 | [3] -0.16 | [4] -0.0889 | [5] -0.424 | [6] -0.158 | [7] -0.0386 | [8] -0.0785 | [9] 0.0404 | [10] -0.0892 | [11] -0.495 | [12] -0.124 | [13] -0.0875 | [14] -0.132 | [15] -0.235 | [16] 0.0109 | [17] 0.0785 | [18] -0.0247

USP15 (UniProt Q9Y4E8)
inactive: [1] -0.00677 | [2] 0.017 | [3] -0.0215 | [4] -0.269 | [5] -0.339 | [6] -0.338 | [7] -0.104 | [8] -0.325 | [9] -0.245 | [10] -0.374 | [11] -0.116 | [12] -0.163 | [14] -0.364 | [15] -0.255 | [16] 0.0921 | [17] -0.327 | [18] -0.77

UniProt O00507
inactive: [1] 0.374 | [2] 0.0497 | [3] -0.0879 | [4] -0.429 | [5] -0.148 | [6] 0.12 | [7] 0.023 | [8] 0.0709 | [9] 0.409 | [10] -0.563 | [11] -0.51 | [12] 0.333 | [14] 0.0321 | [15] 0.0835 | [16] 0.383 | [17] -0.338 | [18] -0.568
